# Test results taken from PubChem BioAssay (Tox21).
# Values without a mark were called inactive. Records with an inconclusive call do not appear. Entries that show only a call come without a potency. Activity calls are given as the source filed them. Unless noted, the call rests on the fitted dose curve; in most records, active means well fitted curve in the direction sought with a large enough effect in the repeat runs; inconclusive means weak or mixed curves; inactive means no such curve, though single readings can be large; an effect the other way counts as inactive or inconclusive.
# Tests used:
# [1] = qHTS assay to identify small molecule agonists of the hypoxia (HIF-1) signaling pathway - cell viability counter screen (AID 1224844; calls by dose curve; further: nearly all actives have a fitted effect of over 50% in size)
# How it was run: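 ME-180 HRE-bla cells, 2,000/well, 0.5% dialyzed FBS; 5 hr settle, 17 hr compound at 37C/5% CO2; CCF4-AM reporter read first, then CellTiter-Glo luminescence after 30 min RT.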
# [2] = qHTS assay to identify small molecule agonists of H2AX (AID 1224845; active means well fitted activation curve with a large enough effect in the signal ratio in the repeat runs, not every such curve was filed as active; the % refers to the signal ratio)
# How it was run: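 Wild-type CHO-K1 cells, plated overnight, exposed 3hr at 37C to 15 concentrations (0.76% DMSO final). Lysed, then HTRF anti-pH2AX (S139) cryptate and anti-H2AX-d2 antibodies, 24 hr room temperature; 665/620 nm emission read.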
# [3] = qHTS assay to identify small molecule agonists of H2AX - cell viability counter screen (AID 1224847; calls by dose curve; further: top concentration of the series differs between compounds; nearly all actives have a fitted effect of over 30% in size)
# How it was run: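 CHO-K1 cells plated overnight at 37C, then exposed 3 h at 37C to compounds at 15 concentrations (0.76% DMSO final). Viability by CellTiter-Glo luminescence after 30 min at room temperature.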
# [4] = qHTS assay to identify small molecule antagonists of the estrogen related receptor (ERR) signaling pathway from Tox21 library (AID 1224848); further: nearly all actives have a fitted effect of over 50% in size
# How it was run: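 ERR reporter cell line (from NTP) seeded 2,000 cells/well, rested 6 h at 37 C/5% CO2, then pin-dosed with compounds in DMSO. After 18 h at 37 C, ONE-Glo added; luminescence read after 30 min at room temperature.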
# [5] = qHTS RealTime-Glo MT Cell Viability Assay in HepG2 cells - 24 hour (AID 1224867); further: nearly all actives have a fitted effect of over 50% in size
# How it was run: (§1)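 Viability was tracked continuously by NanoLuc luminescence from prosubstrate reduced by living HepG2 cells, at successive time points over 40 h of compound exposure. Cells with reagent were preincubated 5 h at 37 °C before compound addition.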
# [6] = qHTS RealTime-Glo MT Cell Viability Assay in HEK293 cells - 32 hour (AID 1224868); further: top concentration of the series differs between compounds; nearly all actives have a fitted effect of over 50% in size
# How it was run: (§2)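 Viability tracked continuously by luminescence as live cells reduce a prosubstrate for NanoLuc; HEK293 cells preincubated 5 h, compound-treated at 37 C, and read at 0, 8, 16, 24, 32 and 40 h.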
# [7] = A CellTox Green Cytotoxicity Assay to monitor cytotoxicity in HEK293 cells - 0 hour (AID 1224869); further: nearly all actives have a fitted effect of over 50% in size
# How it was run: (§3)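 Nonlytic real-time cytotoxicity: HEK293 + CellTox Green reagent plated, 5 h preincubation, pintool compound addition (23 nL in DMSO), 37 C for 40 h, fluorescence measured at successive time points.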
# [8] = A CellTox Green Cytotoxicity Assay to monitor cytotoxicity in HEK293 cells - 40 hour (AID 1224871); further: nearly all actives have a fitted effect of over 45% in size
# How it was run: as §3
# [9] = qHTS RealTime-Glo MT Cell Viability Assay in HEK293 cells - 16 hour (AID 1224872)
# How it was run: as §2
# [10] = qHTS RealTime-Glo MT Cell Viability Assay in HepG2 cells - 8 hour (AID 1224873); further: nearly all actives have a fitted effect of over 55% in size
# How it was run: (§4)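 HepG2 cells (600/well) mixed with RealTime-Glo MT reagent, settled 5 h at 37 C/5% CO2 before compound addition. Nonlytic NanoLuc luminescence from viable-cell prosubstrate reduction read repeatedly during 40 h treatment at 37 C.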
# [11] = qHTS RealTime-Glo MT Cell Viability Assay in HEK293 cells - 40 hour (AID 1224874); conditions: RealTime-Glo luminescence; max response: hits give low values; further: nearly all actives have a fitted effect of over 50% in size; further: potency means the concentration at half of the fitted maximal effect
# How it was run: (§5)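 Cells were seeded together with NanoLuc luciferase and a prosubstrate that viable cells reduce to a luciferase substrate. After a 5 h incubation at 37 C/5% CO2, compounds were added and luminescence was measured repeatedly during 40 h of treatment.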
# [12] = A CellTox Green Cytotoxicity Assay to monitor cytotoxicity in HEK293 cells - 24 hour (AID 1224875); further: series mostly up to about 77 µM; nearly all actives have a fitted effect of over 45% in size
# How it was run: as §3
# [13] = A CellTox Green Cytotoxicity Assay to monitor cytotoxicity in HepG2 cells - 16 hour (AID 1224876); further: nearly all actives have a fitted effect of over 45% in size
# How it was run: (§6)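 Read-out is fluorescence of a cyanine dye excluded from live cells that stains DNA of dead HepG2 cells, with signal proportional to cytotoxicity. Plates were read at 0, 8, 16, 24, 32 and 40 h after compound addition.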
# [14] = qHTS RealTime-Glo MT Cell Viability Assay in HepG2 cells - 32 hour (AID 1224877); further: nearly all actives have a fitted effect of over 55% in size; further: potency means the concentration at half of the fitted maximal effect
# How it was run: as §1
# [15] = A CellTox Green Cytotoxicity Assay to monitor cytotoxicity in HepG2 cells - 24 hour (AID 1224878); further: nearly all actives have a fitted effect of over 45% in size
# How it was run: as §6
# [16] = A CellTox Green Cytotoxicity Assay to monitor cytotoxicity in HepG2 cells - 40 hour (AID 1224879); further: nearly all actives have a fitted effect of over 40% in size
# How it was run: as §6
# [17] = qHTS RealTime-Glo MT Cell Viability Assay in HEK293 cells - 0 hour (AID 1224880); further: nearly all actives have a fitted effect of over 45% in size; further: potency means the concentration at half of the fitted maximal effect
# How it was run: as §5
# [18] = qHTS assay to identify small molecule agonists of the hypoxia (HIF-1) signaling pathway (AID 1224846; active means well fitted activation curve with a large enough effect in the signal ratio in the repeat runs, not every such curve was filed as active; the % refers to the signal ratio)
# How it was run: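 Cell line: CellSensor HRE-bla ME-180; 2,000 cells/well; 0.5% dialyzed FBS; 5 h preincubation; DMSO compound pin transfer; 17 h, 37C, 5% CO2; CCF4-AM added; bla FRET signal scored for activation.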
# [19] = qHTS RealTime-Glo MT Cell Viability Assay in HepG2 cells - 40 hour (AID 1224870); further: nearly all actives have a fitted effect of over 50% in size; further: potency means the concentration at half of the fitted maximal effect
# How it was run: as §4
# [20] = qHTS assay to identify small molecule agonists of the estrogen related receptor (ERR) signaling pathway from Tox21 library (AID 1224849; calls by dose curve; further: nearly all actives have a fitted effect of over 15% in size)
# How it was run: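 ERR cells, 6 h pre-incubation 37 C/5% CO2; cpd in DMSO pinned; 18 h 37 C; ONE-Glo added, 30 min RT; luminescence read. Agonist mode, qHTS.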
compound,measurement,setting,value
C[C@@H]1CCC[C@H](C)N1,Potency,[1],inactive
same,Potency,[2],inactive
same,outcome,[3],inactive
same,Potency,[4],inactive
same,outcome,[5],inactive
same,Potency,[6],inactive
same,outcome,[7],inactive
same,Potency,[8],inactive
same,Potency,[9],inactive
same,outcome,[10],inactive
same,max response,[11],0.353%
same,outcome,[12],inactive
same,outcome,[13],inactive
same,Potency,[14],inactive
same,outcome,[15],inactive
same,Potency,[16],inactive
same,Potency,[17],inactive
CCNS(=O)(=O)c1ccc(C)cc1,Potency,[1],inactive
same,Potency,[2],inactive
same,outcome,[18],inactive
same,outcome,[5],inactive
same,Potency,[6],inactive
same,Potency,[19],inactive
same,Potency,[9],inactive
same,outcome,[10],inactive
same,max response,[11],0.516%
same,outcome,[12],inactive
same,outcome,[13],inactive
same,Potency,[14],inactive
same,outcome,[15],inactive
same,Potency,[17],inactive
NCCCC[C@H](N[C@@H](CCc1ccccc1)C(=O)O)C(=O)N1CCC[C@H]1C(=O)O,Potency,[1],inactive
same,Potency,[2],inactive
same,outcome,[3],inactive
same,outcome,[5],inactive
same,Potency,[6],inactive
same,Potency,[19],inactive
same,Potency,[8],inactive
same,Potency,[9],inactive
same,outcome,[10],inactive
same,outcome,[12],inactive
same,outcome,[13],inactive
same,Potency,[14],inactive
same,outcome,[15],inactive
same,Potency,[16],inactive
same,Potency,[17],inactive
[K+],Potency,[1],inactive
same,Potency,[2],inactive
same,outcome,[3],inactive
same,Potency,[6],inactive
same,outcome,[7],inactive
same,Potency,[19],34.7 µM (active)
same,Potency,[8],inactive
same,Potency,[9],inactive
same,outcome,[10],inactive
same,max response,[11],21.2%
same,outcome,[12],inactive
same,outcome,[13],inactive
same,Potency,[14],49 µM (active)
same,outcome,[15],inactive
same,Potency,[16],inactive
COC(=O)C1=C(C)NC(C)=C(C(=O)OC(C)C)C1c1cccc2nonc12 (stereo not drawn),Potency,[1],inactive
same,Potency,[2],inactive
same,outcome,[3],inactive
same,outcome,[20],inactive
same,Potency,[8],inactive
same,Potency,[11],16.9 µM (active)
same,outcome,[12],inactive
same,outcome,[13],inactive
same,outcome,[15],inactive
same,Potency,[17],1.69 µM (active)
C[N+](C)(C)CCCCCCCCCC[N+](C)(C)C,Potency,[1],inactive
same,Potency,[2],inactive
same,outcome,[3],inactive
same,outcome,[5],inactive
same,outcome,[7],inactive
same,Potency,[19],inactive
same,Potency,[8],inactive
same,Potency,[9],inactive
same,outcome,[10],inactive
same,max response,[11],9.07%
same,outcome,[12],inactive
same,outcome,[13],inactive
same,Potency,[14],inactive
same,outcome,[15],inactive
same,Potency,[16],inactive
same,Potency,[17],inactive
CN(C)C(=O)Oc1cccc([N+](C)(C)C)c1,Potency,[1],inactive
same,Potency,[2],inactive
same,outcome,[3],inactive
same,outcome,[5],inactive
same,Potency,[6],inactive
same,outcome,[7],inactive
same,Potency,[19],inactive
same,Potency,[8],inactive
same,Potency,[9],inactive
same,outcome,[10],inactive
same,max response,[11],6.55%
same,outcome,[12],inactive
same,outcome,[13],inactive
same,Potency,[14],inactive
same,outcome,[15],inactive
same,Potency,[16],inactive
same,Potency,[17],inactive
COc1cc(C(=O)NCc2ccc(OCCN(C)C)cc2)cc(OC)c1OC,Potency,[1],inactive
same,Potency,[2],inactive
same,outcome,[3],inactive
same,outcome,[5],inactive
same,Potency,[6],inactive
same,outcome,[7],inactive
same,Potency,[19],inactive
same,Potency,[8],inactive
same,outcome,[10],inactive
same,max response,[11],-23.7%
same,outcome,[12],inactive
same,outcome,[13],inactive
same,Potency,[14],inactive
same,outcome,[15],inactive
same,Potency,[16],inactive
same,Potency,[17],inactive
CCN[C@H]1C[C@H](C)S(=O)(=O)c2sc(S(N)(=O)=O)cc21,Potency,[1],inactive
same,Potency,[2],inactive
same,outcome,[3],inactive
same,outcome,[5],inactive
same,outcome,[7],inactive
same,Potency,[19],inactive
same,Potency,[8],inactive
same,Potency,[9],inactive
same,outcome,[10],inactive
same,max response,[11],-0.522%
same,outcome,[12],inactive
same,outcome,[13],inactive
same,Potency,[14],inactive
same,outcome,[15],inactive
same,Potency,[16],inactive
same,Potency,[17],inactive
Cc1c(N)c(=O)n(-c2ccccc2)n1C,Potency,[1],inactive
same,Potency,[2],inactive
same,outcome,[3],inactive
same,Potency,[6],inactive
same,outcome,[7],inactive
same,Potency,[8],inactive
same,Potency,[9],inactive
same,outcome,[10],inactive
same,max response,[11],-5.41%
same,outcome,[12],inactive
same,Potency,[14],inactive
same,Potency,[17],inactive
CN1CCC(=C2c3ccccc3CCc3cccnc32)CC1,Potency,[1],inactive
same,Potency,[2],inactive
same,outcome,[3],inactive
same,outcome,[5],inactive
same,Potency,[6],inactive
same,outcome,[7],inactive
same,Potency,[19],inactive
same,Potency,[8],inactive
same,Potency,[9],inactive
same,outcome,[10],inactive
same,max response,[11],-11%
same,outcome,[12],inactive
same,outcome,[13],inactive
same,Potency,[14],inactive
same,outcome,[15],inactive
same,Potency,[17],inactive
CC[N+](CC)(CC)CCOc1cccc(OCC[N+](CC)(CC)CC)c1OCC[N+](CC)(CC)CC,Potency,[1],inactive
same,Potency,[2],inactive
same,outcome,[3],inactive
same,Potency,[6],inactive
same,Potency,[19],23.9 µM (active)
same,Potency,[8],inactive
same,Potency,[9],inactive
same,outcome,[10],inactive
same,max response,[11],2.7%
same,outcome,[12],inactive
same,outcome,[13],inactive
same,outcome,[15],inactive
same,Potency,[16],inactive
same,Potency,[17],inactive
CCCc1ncc(C[n+]2ccccc2C)c(N)n1,Potency,[1],inactive
same,Potency,[2],inactive
same,outcome,[3],inactive
same,outcome,[5],inactive
same,Potency,[6],inactive
same,outcome,[7],inactive
same,Potency,[19],inactive
same,Potency,[8],inactive
same,Potency,[9],inactive
same,outcome,[10],inactive
same,max response,[11],6.68%
same,outcome,[12],inactive
same,outcome,[13],inactive
same,Potency,[14],inactive
same,outcome,[15],inactive
same,Potency,[17],inactive
CCOC(=O)c1cnc2c(cnn2CC)c1NN=C(C)C,Potency,[1],inactive
same,Potency,[2],inactive
same,outcome,[3],inactive
same,outcome,[5],inactive
same,Potency,[6],inactive
same,outcome,[7],inactive
same,Potency,[19],inactive
same,Potency,[9],inactive
same,outcome,[10],inactive
same,max response,[11],-11.3%
same,outcome,[13],inactive
same,Potency,[14],inactive
same,outcome,[15],inactive
same,Potency,[16],inactive
same,Potency,[17],inactive
CC(C)C1CCC(O)CC1 (stereo not drawn),Potency,[1],inactive
same,Potency,[2],inactive
same,outcome,[3],inactive
same,outcome,[5],inactive
same,Potency,[6],inactive
same,outcome,[7],inactive
same,Potency,[19],inactive
same,Potency,[8],inactive
same,Potency,[9],inactive
same,outcome,[10],inactive
same,max response,[11],7.59%
same,outcome,[12],inactive
same,outcome,[13],inactive
same,Potency,[14],inactive
same,outcome,[15],inactive
same,Potency,[16],inactive
same,Potency,[17],inactive
CC1=NS(=O)(=O)c2cc(Cl)ccc2N1,Potency,[1],inactive
same,Potency,[2],inactive
same,outcome,[3],inactive
same,outcome,[5],inactive
same,Potency,[6],inactive
same,outcome,[7],inactive
same,Potency,[19],inactive
same,Potency,[8],inactive
same,Potency,[9],inactive
same,outcome,[10],inactive
same,max response,[11],2.07%
same,outcome,[12],inactive
same,outcome,[13],inactive
same,Potency,[14],inactive
same,outcome,[15],inactive
same,Potency,[16],inactive
same,Potency,[17],inactive
